# Screening results from PubChem.
# POLI inh = blocks human DNA polymerase iota activity; Q9UNA4; Pol iota fluorescent replication assay, 10 min; Potency, µM (series often up to 115 µM), for the others: at the highest dose activity, negative = inhibition, actives largely listed as inhibitors; actives 1% (n = 390,000); also: potency is read from the fitted curve at half-maximal effect
#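 Pol iota at 10 nM preincubated 15 min with compounds at room temperature; reaction started with fluorescent substrate, 50 nM final. Fluorescence read kinetically at 0 and 10 min; buffer-only wells as negative control.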
# Pol beta inh-1 = inhibitors of human DNA polymerase beta. Pol beta primer extension/strand displacement, fluorescence kinetic. actives 1.3% (n = 340,000). P06746. Potency, µM (highest dose often 114 µM), for inactives: at the highest dose activity change, negative = inhibition, actives largely listed as inhibitors; also: potency is read from the fitted curve at half-maximal effect; % is scaled to controls: 0 for no effect and ±100 for the full control effect
#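 Reaction started by 50 nM substrate onto compound-treated Pol beta (10 nM, 15 min preincubation, room temperature); plates read at 0 min and 10 min. Normalized concentration-effect data fitted by four-parameter Hill equation.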
# POLK inh = DNA polymerase kappa (human) inhibition; Potency, µM (top dose mostly 107 µM), for inactives: at the top dose activity, negative = inhibition, usual class: inhibitors; Q9UBT6; actives 0.53% (n = 400,000); AID 588579; purified Pol kappa, fluorescent DNA synthesis assay, 10 min; also: potency is read from the fitted curve at half-maximal effect; % is scaled to controls: 0 for no effect and ±100 for the full control effect
# Target sequence (Q9UBT6 whole entry, looked up): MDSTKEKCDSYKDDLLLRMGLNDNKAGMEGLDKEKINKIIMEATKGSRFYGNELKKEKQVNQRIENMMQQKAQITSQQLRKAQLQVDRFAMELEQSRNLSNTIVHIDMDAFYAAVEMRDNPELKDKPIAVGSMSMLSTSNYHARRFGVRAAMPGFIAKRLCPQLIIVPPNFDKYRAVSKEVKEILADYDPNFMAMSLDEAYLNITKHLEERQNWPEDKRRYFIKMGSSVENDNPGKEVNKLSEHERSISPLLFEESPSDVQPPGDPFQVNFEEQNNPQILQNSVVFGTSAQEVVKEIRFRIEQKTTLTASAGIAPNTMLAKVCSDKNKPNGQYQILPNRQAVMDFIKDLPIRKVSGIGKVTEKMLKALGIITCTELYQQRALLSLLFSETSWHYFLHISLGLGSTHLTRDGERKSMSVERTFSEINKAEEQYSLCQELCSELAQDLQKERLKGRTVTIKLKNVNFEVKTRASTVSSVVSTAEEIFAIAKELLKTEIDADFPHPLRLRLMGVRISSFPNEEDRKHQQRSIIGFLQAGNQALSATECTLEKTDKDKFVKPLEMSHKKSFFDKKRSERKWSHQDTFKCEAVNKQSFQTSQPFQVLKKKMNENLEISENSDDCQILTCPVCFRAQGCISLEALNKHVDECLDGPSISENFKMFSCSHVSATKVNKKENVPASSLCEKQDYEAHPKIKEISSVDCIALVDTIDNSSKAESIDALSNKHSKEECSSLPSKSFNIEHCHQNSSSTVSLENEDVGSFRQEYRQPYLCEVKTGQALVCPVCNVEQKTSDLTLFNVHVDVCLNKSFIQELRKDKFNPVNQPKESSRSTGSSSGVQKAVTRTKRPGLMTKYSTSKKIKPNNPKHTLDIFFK
#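 Kinetic fluorescence screen: compound preincubated 15 min RT with 10 nM enzyme; 50 nM substrate (final) initiates; reads at 0/10 min.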
# WRN helicase inh-1 = blocks human WRN helicase. Q14191. actives 0.46% (n = 360,000). WRN helicase unwinding, fluorescent forked duplex, kinetic. Potency, µM (doses to about 114 µM), for inactives: top-dose activity change, negative = inhibition, actives largely listed as inhibitors; also: potency is read from the fitted curve at half-maximal effect; % is scaled to controls: 0 for no effect and ±100 for the full control effect; nearly all actives have a fitted effect of over 55% in size
#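 Enzyme (20 nM final) and test compound sit together 15 min at room temperature before substrate addition. Substrate is a single-forked duplex oligonucleotide (100 nM) labelled with fluorophore and quencher, with 2 mM ATP; helicase unwinding raises red fluorescence, read kinetically.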
# Pol eta inh-1 = blocks human DNA polymerase eta activity; AID 588591; recombinant Pol eta, fluorescent DNA replication assay; Potency, µM (titrated, usually from 114 µM), for the others: at the highest dose activity change, negative = inhibition, actives largely listed as inhibitors; actives 1.2% (n = 390,000); Q9Y253; also: potency is read from the fitted curve at half-maximal effect; % is scaled to controls: 0 for no effect and ±100 for the full control effect
#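 Pol eta (10 nM) was preincubated with compounds for 15 min at room temperature, after which fluorescent replication substrate (50 nM final) was added to start the reaction. Fluorescence was read kinetically at 0 and 10 min.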
# FEN1 inh-1 = human FEN1 inhibition; P39748; Recombinant FEN1 flap cleavage, fluorescence, 15 min; Potency, µM (doses to about 114 µM), without a hit: top-dose activity change, negative = inhibition, hits mostly inhibitors; actives 0.35% (n = 390,000); AID 588795; also: potency is read from the fitted curve at half-maximal effect; % is scaled to controls: 0 for no effect and ±100 for the full control effect; nearly all actives have a fitted effect of over 65% in size
#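 FEN1 at 10 nM preincubated with compounds 15 min at room temperature, then flap DNA substrate added at 50 nM final. Signal read at 0 and 15 min; concentration-response fitted with four-parameter Hill equation.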
# Pol beta inh-2 = Inhibitors of human DNA polymerase beta, hit validation; actives 87% (n = 250); Potency, µM, hits mostly inhibitors; shares compounds with Pol beta inh-1; Pol beta primer extension/strand displacement, fluorescence kinetic; calls by dose curve; also: potency is read from the fitted curve at half-maximal effect
# Klenow inh = counter-screen for DNA polymerase beta inhibitors: Klenow fragment inhibition | shares compounds with Pol beta inh-1 | Klenow exo- polymerase counter-screen, fluorescent DNA substrate | activity change, negative = inhibition, % at 57.1 µM | 250 tested, under 10 active | AID 540300
# HIV RT inh = HIV-1 RT inhibition, pol beta selectivity check; shares compounds with Pol beta inh-1; 250 tested, under 10 active; AID 540301; activity % (negative = inhibition, positive = activation), % at 57.1 µM; HIV-1 RT polymerase activity, counter-screen
# POLB valid = validation of human DNA polymerase beta inhibitors; AID 540325; inhibition, % at 10 µM; actives 91% (n = 110); radiolabeled primer extension gel assay, phosphorimager; shares compounds with Pol beta inh-1;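 active = inhibition at 10 µM of 30% or more; inconclusive = no clear call, values can overlap the other calls; inactive = inhibition at 10 µM under 30%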
# TbPGK inh = TbPGK inhibition, hit validation; Potency, µM (titrated, usually from 57.5 µM), for the others: at the top dose activity change, negative = inhibition, hits mostly inhibitors; actives 79% (n = 500); AID 686980; shares compounds with POLK inh; TbPGK coupled GAPDH assay, Kinase-Glo luminescence; also: potency is read from the fitted curve at half-maximal effect; % is scaled to controls: 0 for no effect and ±100 for the full control effect; nearly all actives have a fitted effect of over 65% in size
# Pol iota confirm = Confirm cherry-picked inhibitors of human polymerase iota | Pol iota primer extension, TAMRA/BHQ fluorescence | shares compounds with POLK inh | actives 77% (n = 1,500) | Potency, µM, actives largely listed as inhibitors; also: potency is read from the fitted curve at half-maximal effect
# Pol eta inh-2 = Pol eta (human) inhibition, cherry-pick confirmation; shares compounds with Pol eta inh-1; Pol eta primer extension, TAMRA/BHQ fluorescence, 10 min; Potency, µM, most hits filed as inhibitors; actives 64% (n = 2,600); AID 720502; also: potency is read from the fitted curve at half-maximal effect
# FEN1 inh-2 = confirmation of human FEN1 inhibitors. shares compounds with FEN1 inh-1. FEN1 flap cleavage, TAMRA/BHQ2 fluorogenic DNA substrate. Potency, µM, hits mostly inhibitors. actives 79% (n = 880). AID 720498; also: potency is read from the fitted curve at half-maximal effect; nearly all actives have a fitted effect of over 60% in size
# WRN helicase inh-2 = confirmation of human WRN helicase inhibitors; shares compounds with WRN helicase inh-1; WRN helicase DNA unwinding, fluorescence kinetic; Potency, µM (top dose mostly 57.1 µM), for the others: top-dose activity, negative = inhibition, usual class: inhibitors; actives 63% (n = 610); AID 720497; also: potency is read from the fitted curve at half-maximal effect; nearly all actives have a fitted effect of over 65% in size
# TO displacement = binds DNA, flagged in WRN inhibitor counterscreen; shares compounds with WRN helicase inh-1; thiazole orange DNA binding displacement, fluorescence; AID 720499; actives 10% (n = 610); Potency, µM (series often up to 57.1 µM), for the others: top-dose activity change, negative = inhibition, hits mostly inhibitors;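 also: drop in dye fluorescence marks compound binding to DNA; potency is read from the fitted curve at half-maximal effect; % is scaled to controls: 0 for no effect and ±100 for the full control effect; nearly all actives have a fitted effect of over 60% in size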
# BLM helicase inh = BLM helicase inhibition, WRN selectivity check. shares compounds with WRN helicase inh-1. Recombinant BLM helicase DNA unwinding, red fluorescence. Potency, µM (top dose mostly 57.1 µM), for the others: at the top dose activity change, negative = inhibition, usual class: inhibitors. actives 60% (n = 610). AID 720503; also: potency is read from the fitted curve at half-maximal effect; nearly all actives have a fitted effect of over 60% in size
# * hit, by the source's call; u = inconclusive; x = no result given; [ ] = remark or other dose. An excerpt weighted towards active compounds, which were near 2.4% of everything screened. Unless noted, calls follow the shape of the dose curve; as a rule, active = well fitted curve in the direction sought with a large enough effect; inconclusive = small, poorly fitted or top-dose-only effect, or another doubt; inactive = no such curve, though single readings can be large; an effect the other way counts as inactive or inconclusive.
SMILES,POLI inh,Pol beta inh-1,POLK inh,WRN helicase inh-1,Pol eta inh-1,FEN1 inh-1,Pol beta inh-2,Klenow inh,HIV RT inh,Pol iota confirm,Pol eta inh-2,others
COc1cc(C(=S)N2CCN(c3ccccc3Cl)CC2)cc(O)c1O,u,10µM*,70.8µM*,u,20µM*,u,2.51*,-15.9,-9.1,x,75.7*,FEN1 inh-2=15.1*
COc1ccc2[nH]c(=O)c(CN(Cc3ccco3)C(c3nnnn3Cc3ccccc3)C(C)C)cc2c1 (stereo not drawn),u,3.6%,-11.6%,-16.3%,0.9%,-7.6%,x,x,x,x,x,
Cc1nc(-c2ccc(O)c(O)c2)cs1,6.3%,u,-4.1%,-16.1%,-20.6%,-1.3%,x,x,x,x,x,
O=S(=O)(Nc1nccs1)c1ccc(Nc2nnc(-c3ccccc3)c3ccccc23)cc1,u,14.1µM*,-17.9%,u,u,89.1µM*,35.5*,1.0,30.8,x,x,FEN1 inh-2=u
COc1ccccc1/C=c1\sc2nc(-c3ccco3)nn2c1=O,17.8µM*,10µM*,31.6µM*,39.8µM*,8.91µM*,50.1µM*,28.2*,-31.7,4.3,42.3*,19*,POLB valid=95.5*;FEN1 inh-2=u
COc1ccc(C2=CC3=C(Br)C(=O)C(C)(OC(=O)C4CCCC4)C(=O)C3=CO2)cc1 (stereo not drawn),39.8µM*,35.5µM*,79.4µM*,u,44.7µM*,u,x,x,x,x,x,TbPGK inh=9.19µM*
NC(=S)N/N=C/c1cccc(O)c1O,79.4µM*,-1.7%,u,-10.4%,-8.5%,11.3%,x,x,x,67*,x,
CCCCSc1nc(O)c(C2OC(=O)c3c2ccc(OC)c3OC)c(=O)n1C (stereo not drawn),u,40.4%,3.0%,-21.1%,-2.4%,11.2%,x,x,x,x,x,
COc1ccc(-c2cc(=O)oc3c(O)c(O)ccc23)cc1,u,10µM*,u,12.6µM*,7.94µM*,-12.7%,6.31*,-9.2,16.9,67*,u,TbPGK inh=9.19µM*;WRN helicase inh-2=5.41µM*;TO displacement=-4.6%;BLM helicase inh=3.83µM*
Cc1sc2c3ccsc3ccc2[n+]1C,73.9%,1.2%,-5.1%,u,-15.2%,0.6%,x,x,x,x,x,WRN helicase inh-2=-4.1%;TO displacement=-4.9%;BLM helicase inh=u
Cc1ccc(-c2c(C#N)c(N)n3c(nc4ccccc43)c2C#N)cc1,u,-9.8%,-10.5%,-25.9%,u,-12.9%,x,x,x,x,x,
CC(=C/C(=O)O)/C=C/c1ccc(Cl)o1,7.94µM*,12.6µM*,25.1µM*,u,1.12µM*,-9.3%,x,x,x,21.2*,8.49*,TbPGK inh=14.6µM*;WRN helicase inh-2=6.07µM*;TO displacement=-7.0%;BLM helicase inh=3.04µM*
Cc1nn(-c2ccccc2)c2nc(-c3ccco3)cc(C(=O)O)c12,u,14.1µM*,28.2µM*,u,7.94µM*,u,25.1*,-36.9,u,x,30.1*,POLB valid=65.0*;WRN helicase inh-2=u;TO displacement=-25.1%;BLM helicase inh=-14.7%
CC(C)OC(C)C,x,x,4.4%[60.1 µM],x,x,x,x,x,x,x,x,
CCn1c(CSc2nc3ccccc3[nH]2)nc2cc(C(=O)O)ccc21,u,-6.2%,-15.9%,-16.1%[57.1 µM],-4.7%,-11.9%,x,x,x,x,x,
CC(=O)c1ccc(NC(=O)c2nc(-c3ccccc3)n(-c3ccccc3Cl)n2)cc1,2.5%,u,-4.4%,x,-14.3%,5.8%,x,x,x,x,x,
O=C(O)CSc1cc(C(=O)c2ccccc2O)cn2c(=O)c3c(-c4ccccc4)csc3nc12,u,44.7µM*,u,u,14.1µM*,u,x,x,x,21.2*,26.9*,
CN(CCC#N)C(=O)COC(=O)c1c2c(nc3ccccc13)/C(=C/c1ccco1)CC2,3.16µM*,8.91µM*,20µM*,u,6.31µM*,50.1µM*,22.4*,-26.9,6.0,29.9*,53.6*,FEN1 inh-2=67.5*
CCOc1cc(C2Nc3ccccc3C(=O)N2Cc2ccco2)ccc1OCc1ccccc1Cl (stereo not drawn),15.1%,x,-9.0%,x,x,3.4%,x,x,x,x,x,
CCn1c(C(=O)N2CCC(C(=O)NCCc3ccc(OC)cc3OC)CC2)cc2sccc21,u,-3.2%,u,x,-7.1%,12.2%,x,x,x,x,x,
COc1cccc(NS(=O)(=O)c2ccc3[nH]cc(C(=O)N4CCCCCC4)c(=O)c3c2)c1,u,u,-18.0%,x,u,10.0%,x,x,x,x,x,
COC(=O)c1ccccc1NC(=O)c1noc2c1CCC2,20µM*,10µM*,u,u,20µM*,u,31.6*,-33.1,6.7,37.7*,30.1*,POLB valid=72.7*;WRN helicase inh-2=17.1µM*;TO displacement=-20.0%;BLM helicase inh=4.82µM*
COc1ccc(CN2CC[C@H]3C=CC[C@@H](C(=O)NC4CCCCC4)[C@H]3C2=O)cc1OC,u,x,-22.0%,x,x,15.0%,x,x,x,x,x,
